Compound activity from PubChem BioAssay.
NCOA1 inh = human NCOA1 inhibition; Q15788; HEK293 GAL4-SRC1 luciferase reporter, luminescence; inhibition, % at 3.6 µM; 360,000 tested, 0.12% active; AID 588354;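 active = inhibition above the campaign mean plus 3 SD, with each screening campaign given its own cutoff, cut at about 60% in these data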;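 note: 0% = DMSO treated cells and 100% = gossypol at 36 µM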
SRC2 inh = inhibits human steroid receptor coactivator 2. HEK293 GAL4-SRC2 luciferase reporter, luminescence. 370,000 tested, 0.17% active. Q15596. AID 651957. inhibition, % at 9 µM;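 active = inhibition above the mean inhibition of all tested compounds plus 3 SD, set per campaign, cut at about 52% in these data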;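 note: 0% = DMSO treated cells and 100% = cells given Gossypol at 36 µM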
Gli-Sufu antag = blocks Gli-Sufu signaling in a luciferase reporter | 340,000 tested, 0.74% active | inhibition, % at 5 µM | Sufu-KO-LIGHT fibroblasts, Gli luciferase reporter luminescence;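 active = inhibition above about 55%, limit read from the data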;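 note: 0% = DMSO-treated cells and 100% = wells with medium but no cells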
SRC3 inh = inhibitors of human steroid receptor coactivator 3 (SRC3). 360,000 tested, 0.17% active. Q9Y6Q9. AID 588352. inhibition, % at 3.6 µM. HEK293 GAL4-SRC3 luciferase reporter, luminescence;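 active = inhibition above a per-campaign cutoff, the mean of all compounds plus 3 SD, cut at about 60% in these data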;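 note: 0% = DMSO-treated cells and 100% = gossypol-treated cells at 36 µM; higher means less SRC3-driven luciferase light from the GAL4 reporter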
NR2F2 inh = blocks human COUP-TFII nuclear receptor; HEK293T NGFI-A luciferase reporter, luminescence; 370,000 tested, 0.7% active; P24468; inhibition, % at 8.6 µM;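 active = inhibition above a per-plate cutoff, mean inhibition of test wells between control levels plus 3 SD, cut at about 38% in these data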;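 note: cells cotransfected with COUP-TFII expression vector driving the NGFI-A reporter; 0% = median of COUP-TF2 test wells and 100% = reporter-only cells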
NR5A2 inv ag = suppresses constitutive activity of human LRH-1; O00482; HEK293T StAR-luciferase reporter, LRH-1 transfected, 24 h; inhibition, % at 3.6 µM; 360,000 tested, 0.13% active; AID 602396;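 active = inhibition above the mean inhibition of all tested compounds plus 3 SD, cut at about 73% in these data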;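 note: 0% = DMSO wells and 100% = reporter-only cells lacking LRH-1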
Gli-Sufu confirm = confirmation of Gli-SUFU pathway antagonists; shares compounds with Gli-Sufu antag; Sufu-KO-LIGHT cells, Gli luciferase reporter, luminescence; inhibition, % at 5 µM; 2,500 tested, 40% active;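 active = mean inhibition at 5 µM reaching about 45%, limit read from the data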;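 note: plate controls were DMSO-treated cells for no effect and wells lacking cells for full effect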
Gli cytotox = cytotoxicity counter-screen for Gli-SUFU antagonists; shares compounds with Gli-Sufu antag; Sufu-KO-LIGHT cells cytotoxicity, ATP luminescence; cytotoxicity, % at 5 µM; 2,500 tested, 32% active; AID 651994;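 active = mean cytotoxicity at 5 µM above about 25%, limit read from the data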;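 note: cells exposed to compound overnight for roughly 16 to 18 hours; plate controls were DMSO wells with cells for no effect and medium without cells for full effect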
Wnt3a cs = Wnt3a reporter inhibition counter-screen; shares compounds with Gli-Sufu antag; Wnt-LIGHT cells, Wnt3a-driven luciferase reporter, luminescence; inhibition, % at 6.25 µM; 2,500 tested, 20% active; AID 651995;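 active = mean inhibition above about 25%, limit read from the data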
VP16 Luc counter = VP16 inhibition counter-screen for COUP-TFII | shares compounds with NR2F2 inh | HEK293 Gal4-VP16 luciferase reporter, luminescence | inhibition, % at 8.5 µM | 2,500 tested, 25% active | AID 687007; in the data active = inhibition above about 13%
NR2F2 inh conf = COUP-TFII (NR2F2) inhibition, confirmation assay. shares compounds with NR2F2 inh. HEK293 NGFI-A luciferase reporter, luminescence. inhibition, % at 8.5 µM. 2,500 tested, 45% active. AID 687008;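 active = mean inhibition over three repeats above a set limit taken from the earlier primary screen, cut at about 38% in these data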;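 note: 100% = cells given the luciferase reporter alone without the COUP-TF2 vector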
An asterisk follows results filed as active; . = no result given; ! = a repeat was not active. In the library only some 1.3% were active in any assay of this set; here they are far more common.

SMILES | NCOA1 inh | SRC2 inh | Gli-Sufu antag | SRC3 inh | NR2F2 inh | NR5A2 inv ag | Gli-Sufu confirm | Gli cytotox | Wnt3a cs | VP16 Luc counter | NR2F2 inh conf
CCn1c(Cc2cccs2)nnc1SCC(=O)Nc1ccc(OCc2ccccc2)cc1 | . | -18.5 | . | . | 9.6 | . | . | . | . | . | .
Nc1ccc(C(=O)C(=O)c2ccc(N)cc2)cc1 | 18.0 | 3.2 | -1.2 | -8.1 | 1.5 | 0.0 | . | . | . | . | .
COc1ccc(CC(=O)Nc2ccncc2Cl)cc1 | -3.0 | 23.9 | 66.3* | 21.4 | 50.9* | 44.0 | 54.1* | 25.5* | 31.4* | -4.5 | 32.4
O=C(c1ccc(CSc2nc3ccncc3[nH]2)cc1)N1CCN(c2cccc(Cl)c2)CC1 | 17.5 | 7.4 | 58.3* | 3.2 | 78.2* | 10.1 | 67.2* | 42.3* | 8.1 | 11.7 | 50.8*
CCCCNc1c(-c2ccc(OC)c(Sc3ccc(OC)cc3)c2)nc2cnccn12 | 1.2 | 12.4 | 3.8 | 4.2 | -0.5 | 20.2 | . | . | . | . | .
Cc1ccc(-c2cn(-c3ccccc3)c3[n+]2CCCS3)cc1 | 28.4 | 29.2 | 83.0*! | 4.2 | 54.6* | 69.2 | 87.4* | 44.5* | 45.0* | 11.0 | 39.0*!
Cc1ccc(Nc2nc3c(c(=O)[nH]2)CCCC3)cc1 | -27.2 | -29.8 | -37.6 | -43.7 | -27.2 | -33.0 | . | . | . | . | .
C[n+]1c2n(c3ccccc31)N=C(c1ccc(Cl)cc1)CS2 | 24.9 | 17.4 | 61.4* | 30.4 | 53.9* | 34.4 | 65.6* | 37.4* | -8.6 | 6.0 | 36.3
COc1ccc(CCN(C)C(=O)Cc2ccc(-c3ccccc3)cc2)cc1OC | 2.6 | 16.3 | 59.6* | 13.9 | 48.1* | 30.3 | 14.8 | 6.1 | -43.7 | 3.9 | 36.9
S=C(NCc1ccc(Cl)cc1)Nc1ccncc1 | 5.1 | 20.9 | 63.3* | 12.0 | 58.4* | 49.3 | 49.2* | 13.9 | 35.8* | 16.6* | 44.1*
C=CCN(CC#Cc1ccccc1)CC=C | . | 14.9 | . | . | -4.6 | . | . | . | . | . | .
Cc1csc2ncnc(NC3CCN(Cc4ccccc4)CC3)c12 | -1.6 | 23.0 | 69.5* | 19.9 | 59.5* | 37.6 | 75.2* | 21.7 | 43.6* | 7.4 | 59.1*
COC(=O)C1CN(Cc2ccc(OC)cc2)CCS(=O)(=O)N1Cc1ccccc1 (stereo unspecified) | . | -13.1 | . | . | 21.0 | . | . | . | . | . | .
Cc1ccc(S(=O)(=O)CC2CSc3nc4ccccc4n32)cc1 (stereo unspecified) | 26.5 | 16.5 | 71.8* | 24.8 | 67.5* | 48.0 | 70.4* | 18.5 | 47.2* | 9.4 | 63.9*
CCCC/C=C1/[C@H](c2ccccc2)N(C)C2=N[C@@H](c3ccccc3)CC(=O)N21 | . | . | . | . | 16.9 | . | . | . | . | . | .
Clc1ccc(C[n+]2cc(-c3ccccc3)n3c2CCCCC3)c(Cl)c1 | -8.0 | 12.9 | 85.6* | 48.6 | 42.2* | 26.3 | 87.1* | 44.1* | 24.8 | 11.1 | 21.6
CCOC(=O)c1ccccc1NC(=O)C(C)Oc1ccccc1 (stereo unspecified) | -12.4 | 14.3 | -0.3 | 14.6 | 0.2 | 21.3 | . | . | . | . | .
O=S(=O)(Nc1ccccc1)c1ccc(-c2cnc(C3CC3)o2)cc1 | 2.7 | -3.3 | 4.8 | 5.7 | -17.4 | 24.0 | . | . | . | . | .
COc1ccc(NS(=O)(=O)c2ccc(-c3coc(C)n3)cc2)cc1OC | 4.7 | 28.9 | 72.9* | 27.4 | 51.5* | 49.8 | 73.1* | 28.5* | 50.6* | 9.3 | 59.3*
O=C(CSc1nnc(Cn2nnc3ccccc32)o1)N(Cc1ccc(F)cc1)c1ccccc1 | 29.4 | 24.0 | 68.3* | 31.9 | 78.5* | 50.5 | 56.8* | 44.7* | 21.0 | -0.4 | 62.2*
CCCCNC(=O)C1(C(=O)c2ccc(OC)cc2)CC(C(=O)OCC)=NO1 (stereo unspecified) | . | 8.1 | . | . | -14.4 | . | . | . | . | . | .
